Measured values as given in ChEMBL document CHEMBL3433997, “St. Jude Leishmania screening dataset” (2016).

Molecular target: Solute carrier family 2, facilitated glucose transporter member 1 (Homo sapiens) (UniProt P11166)
Assay: ST_JUDE_LEISH: Cytotoxicity at 2uM final concentration against transgenic Leishmania Mexicana promastigotes LmGLUT1 that are glucose transport deficient and complemented with the human glucose transporter GLUT1. Activity is measured by DNA content using SYBR green in vitro
Assay type: functional

Chain of Solute carrier family 2, facilitated glucose transporter member 1 (Homo sapiens) (P11166 whole entry): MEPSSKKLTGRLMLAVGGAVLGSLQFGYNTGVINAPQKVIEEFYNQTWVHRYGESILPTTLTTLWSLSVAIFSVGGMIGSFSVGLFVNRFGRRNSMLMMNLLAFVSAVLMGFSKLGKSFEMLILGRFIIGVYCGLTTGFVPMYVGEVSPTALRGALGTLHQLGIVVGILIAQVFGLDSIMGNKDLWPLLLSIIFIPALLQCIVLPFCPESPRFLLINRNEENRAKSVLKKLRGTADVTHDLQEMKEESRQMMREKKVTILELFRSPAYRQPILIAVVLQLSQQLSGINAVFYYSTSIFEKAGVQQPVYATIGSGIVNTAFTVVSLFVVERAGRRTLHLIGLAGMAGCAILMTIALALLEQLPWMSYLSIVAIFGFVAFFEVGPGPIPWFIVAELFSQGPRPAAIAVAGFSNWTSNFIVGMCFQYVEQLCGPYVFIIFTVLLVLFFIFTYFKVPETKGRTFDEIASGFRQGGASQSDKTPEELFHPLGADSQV

How did the inhibition turn out when COc1ccc(S(=O)(=O)Nc2cc(Br)cc3c2OCCC3)cc1N1CCN(C(=O)C(Cl)(Cl)Cl)CC1 was run?
The inhibition was -1.16%.

Which inhibition does the source give for COCCOCCOCCn1ccc2c3c(N)nc(N)nc3ccc21 here?
Its inhibition is 4.65%.

How did the inhibition turn out when Cc1cc(F)ccc1-c1nc(NCC(O)CNCCc2ccccc2)nc2c1ccc(=O)n2-c1c(F)cccc1F (stereo not given) was run?
The inhibition was 5.26%.

Fc1cccc(Nc2nc(NCCc3ccc(Cl)cc3)nc(Nc3cccc(F)c3)n2)c1 was tested. Which inhibition did it give?
Its inhibition is 2.39%.

With CCc1nnc2sc(-c3cccc(NC(=O)c4ccc(C)c([N+](=O)[O-])c4)c3)nn12 as the compound, how does the inhibition read?
The inhibition was 7.69%.

Cc1cc(=NN=Cc2ccc(Cl)cc2)c2ccccc2[nH]1 was tested. Which inhibition did it give?
The inhibition was 4.28%.

With CCCC(CNCc1cccc(SC(F)(F)F)c1)CNc1cc(=O)c2ccccc2[nH]1 (stereo not given) as the compound, how does the inhibition read?
Its inhibition is -0.14%.

Which inhibition does the source give for CS(=O)(=O)CCNCc1cc(-c2cc3ncnc(Nc4ccc(OCc5cccc(F)c5)c(Cl)c4)c3s2)cs1 here?
Its inhibition is 5.58%.

O=C(NCCCN1CCC(Cc2ccccc2)CC1)c1cc2c(Cl)nc3ccccc3c2s1 was tested. Which inhibition did it give?
The inhibition was 0.05%.

Which inhibition does the source give for Cc1ccc(NC(=O)c2cc(Br)cc(N3CCCN(C)CC3)c2)cc1F here?
Its inhibition is -0.54%.

With COc1cc(OCCCN(C)Cc2ccc(OC)c(OC)c2)ccc1NC(=O)c1cccc2c(O)c3cccc(F)c3nc12 as the compound, how does the inhibition read?
Its inhibition is 2.95%.

How did the inhibition turn out when COc1ccc2nccc([C@@H](O)CN3CCC(NC(=O)c4cc5ccccc5[nH]4)CC3)c2c1 was run?
Its inhibition is 36%.

Oc1c(Br)cc2oc3c(c2c1CNCc1ccccc1)CCCC3 was tested. Which inhibition did it give?
Its inhibition is -0.72%.

For O=C(NCCCCN1CCC(c2ccc(OC(F)(F)F)cc2)CC1)c1ccc(NC(=O)c2ccc(Cl)cc2)cc1, which inhibition is on record?
Its inhibition is -1.27%.

With O=C1CSc2ccc(CNC3CCN(CCc4c(F)cnc5ccc(F)cc45)CC3)nc2N1 as the compound, how does the inhibition read?
The inhibition was -2.82%.
